# Data as given in ChEMBL document CHEMBL4808148, “HDAC6 screening dataset using tau-based substrate in an enzymatic assay yields selective inhibitors and activators” (2021).
# “And” between values parts separate entries of the source, which are not always exact repeats. Equal values may be shown once. In all, about 5,600 compounds went through this assay and about 150 (2.7%) showed an effect of 50% or more. The sample holds strong results, similar compounds and a random draw of the others, so the mix is not that of the screen. Positions of bridges follow the written chain, without caps; N, C: chain ends. Non-standard residues stand in square brackets, D forms with d. Residues, ends and D or L forms follow the SMILES beside them. *: point of attachment. NMeF = CN[C@@H](Cc1ccccc1)C(=O)O; X4 = CCC(C)C(N)C1=NC(C(=O)*)CS1; dOrn = NCCC[C@@H](N)C(=O)O
# Tests used:
# [1] = molecular target: T1, Protein deacetylase HDAC6 (Homo sapiens) (UniProt Q9UBN7); settings: at 10 µM
# T1 sequence (whole entry): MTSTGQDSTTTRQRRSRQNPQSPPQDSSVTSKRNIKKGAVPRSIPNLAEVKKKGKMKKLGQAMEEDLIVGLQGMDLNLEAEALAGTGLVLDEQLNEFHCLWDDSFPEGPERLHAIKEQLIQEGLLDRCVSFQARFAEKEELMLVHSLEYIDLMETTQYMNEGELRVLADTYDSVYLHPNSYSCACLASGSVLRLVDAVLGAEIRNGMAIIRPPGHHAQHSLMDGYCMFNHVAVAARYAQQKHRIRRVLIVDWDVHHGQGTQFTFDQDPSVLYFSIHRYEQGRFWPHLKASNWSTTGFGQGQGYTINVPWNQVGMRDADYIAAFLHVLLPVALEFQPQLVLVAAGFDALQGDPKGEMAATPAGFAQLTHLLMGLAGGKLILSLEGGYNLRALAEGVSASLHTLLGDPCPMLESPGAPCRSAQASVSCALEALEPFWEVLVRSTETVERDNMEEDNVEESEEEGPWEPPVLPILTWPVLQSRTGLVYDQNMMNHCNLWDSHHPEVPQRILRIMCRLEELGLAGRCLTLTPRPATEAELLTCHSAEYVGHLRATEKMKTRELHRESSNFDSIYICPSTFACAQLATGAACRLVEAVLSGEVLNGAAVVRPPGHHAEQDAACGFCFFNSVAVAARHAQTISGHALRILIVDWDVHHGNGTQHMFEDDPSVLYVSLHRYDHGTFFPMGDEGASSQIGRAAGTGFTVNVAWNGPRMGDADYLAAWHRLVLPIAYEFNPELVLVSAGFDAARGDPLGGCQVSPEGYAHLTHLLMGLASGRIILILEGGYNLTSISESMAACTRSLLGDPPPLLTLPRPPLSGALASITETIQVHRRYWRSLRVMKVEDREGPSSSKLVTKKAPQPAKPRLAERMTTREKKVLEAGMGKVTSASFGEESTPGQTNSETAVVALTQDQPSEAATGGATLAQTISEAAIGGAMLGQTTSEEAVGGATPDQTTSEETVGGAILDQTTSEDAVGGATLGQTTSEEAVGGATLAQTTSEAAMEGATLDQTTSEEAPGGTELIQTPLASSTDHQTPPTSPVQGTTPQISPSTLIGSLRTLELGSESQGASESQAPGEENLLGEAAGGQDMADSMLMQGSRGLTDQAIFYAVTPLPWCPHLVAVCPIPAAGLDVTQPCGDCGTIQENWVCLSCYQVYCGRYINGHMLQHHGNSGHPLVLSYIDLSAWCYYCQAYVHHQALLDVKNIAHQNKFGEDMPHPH
# [2] = molecular target: Protein deacetylase HDAC6 (Homo sapiens) (UniProt Q9UBN7); settings: at 10 µM; remark: listed apart in the source
compound,measurement,setting,value
O=[N+]([O-])c1cn2c(n1)OC[C@@H](OCc1ccc(-c3ccc(OC(F)(F)F)cc3)nc1)C2,inhibition,[1],4.86%
CO/N=C(/C(=O)N[C@@H]1C(=O)N2C(C(=O)O)=C(Cn3ccc(=N)n3CCO)CS[C@H]12)c1csc(N)n1,inhibition,[1],-0.61%
O=c1c2ccccc2[se]n1-c1ccccc1,inhibition,[1],52.4%
CCOCc1cc(OC)c(-c2ccc(C[C@H](NC(=O)c3c(F)cccc3F)C(=O)O)cc2)c(OC)c1,inhibition,[1],-3.54%
N=C1N[C@H]2[C@H](CS[C@H]2CCCCC(=O)O)N1,inhibition,[1],1.67%
O=c1c(O)c(-c2ccc(O)c(O)c2)oc2cc(O)cc(O)c12,inhibition,[1],49.9%
O=C1NN(C(=O)Nc2ccc(Br)cc2)[C@@H](c2ccccc2)[C@@H]1c1ccccc1,inhibition,[1],13.1%
O=c1cc(-c2ccc(O)c(O)c2)oc2cc(O)cc(O)c12,inhibition,[1],51.1%
CC(C)OC(=O)Nc1cccc(Cl)c1,inhibition,[1],-4.5%
C=C1C(=O)O[C@@H]2[C@H]3C(C)=CC[C@@]34O[C@@]4(C)CC[C@@H]12,inhibition,[1],4.41%
COc1cc(C(=O)NCCCCCC(=O)O)cc(OC)c1OC,inhibition,[1],-4.19%
CC(=O)Nc1ccc(OC(C)=O)cc1,inhibition,[1],-1.45%
COCCOc1cnc2ccn([C@H](C)c3nnc4c(F)cc(-c5cnn(C)c5)cn34)c(=O)c2c1,inhibition,[1],-3.49%
CC(=O)Oc1ccccc1C(=O)Nc1ncc([N+](=O)[O-])s1,inhibition,[1],98.3%
Cn1c(/C=C/C(=O)NO)ccc1/C=C/C(=O)c1cccc(F)c1,inhibition,[1],76.3%
CC(C)(S)C(=O)N[C@@H](CS)C(=O)O,inhibition,[1],6.63%
CC(C)(CCCCCC(O)CCCCCC(C)(C)C(=O)O)C(=O)O,inhibition,[1],1.13%
CCCCC/C=C\C/C=C\CCCCCCCC(=O)NCCCC(=O)O,inhibition,[1],3.98%
Oc1ccc(-c2nc3cc(O)cc(Br)c3o2)cc1,inhibition,[1],54.3%
O=C(Nc1cc(C(F)(F)F)ccc1O)Nc1cc(C(F)(F)F)ccc1O,inhibition,[1],0.26%
CC(=O)OCC1=C(C(=O)O)N2C(=O)[C@@H](NC(=O)CS/C(=N/C(C)C)NC(C)C)[C@H]2SC1,inhibition,[1],-0.21%
CCC(C)C(N)C1=NC(C(=O)N[C@@H](CC(C)C)C(=O)N[C@H](CCC(=O)O)C(=O)N[C@H](C(=O)N[C@H]2CCCCNC(=O)[C@H](CC(N)=O)NC(=O)[C@@H](CC(=O)O)NC(=O)[C@@H](Cc3cnc[nH]3)NC(=O)[C@@H](Cc3ccccc3)NC(=O)[C@@H]([C@H](C)CC)NC(=O)[C@@H](CCCN)NC2=O)[C@@H](C)CC)CS1 (some centres undefined) (X4-L[dE]IK[dOrn][dI][dF][dH][dD]N; lactam 4-C),inhibition,[1],25.1%
CN(C)C(=S)SC(=S)N(C)C,inhibition,[1],12.2%
C=C1/C(=C\C=C2/CCC[C@]3(C)[C@@H]([C@H](C)CCCC(O)(C(F)(F)F)C(F)(F)F)CC[C@@H]23)C[C@@H](O)C[C@@H]1O,inhibition,[1],4.32%
NC1CCC(N[C@@H]2C[C@H]2c2ccccc2)CC1 (some centres undefined),inhibition,[1],-0.23%
O=C(NNc1ccccc1)c1ccncc1,inhibition,[1],-5.35%
O=C(/C=C/c1ccc2ccc(C(F)(F)F)cc2n1)c1ccncc1,inhibition,[1],-2.03%
O=C(O)c1ccc2c(c1)C(=O)N(c1cccc(Oc3ccc([N+](=O)[O-])cc3)c1)C2=O,inhibition,[1],23.5%
CN(C)c1ccc(C(=O)NCCCCCCC(=O)NO)cc1,inhibition,[1],97.6%
O=C(O)c1ccccc1C(=O)Nc1ccc(-c2ccccc2)cc1,inhibition,[1],54.2%
COc1ccccc1OC(=O)c1ccccc1OC(C)=O,inhibition,[1],-4.29%
COc1cc(OCc2cccc(-c3ccccc3)c2C)cc(OC)c1CN1CCCC[C@H]1C(=O)O,inhibition,[1],51.3%
NC[C@@H]1O[C@H](O[C@H]2[C@@H](O)[C@H](O[C@@H]3[C@@H](O)[C@H](N)C[C@H](N)[C@H]3O[C@H]3O[C@H](CO)[C@@H](O)[C@H](O)[C@H]3N)O[C@@H]2CO)[C@H](N)[C@@H](O)[C@@H]1O,inhibition,[1],80.2%
"COLISTIN SULFATE, CHEMBL6067482",inhibition,[2],-5.33% and -3.72%
Cc1c(Cl)cccc1S(=O)(=O)Nc1nc(CC(=O)N2CCN(C)CC2)cs1,inhibition,[1],4.81%
O=C(CNC(=O)c1ccc(Cl)cc1)NO,inhibition,[1],1.88%
COC(=O)c1cc(OC)c2c(c1-c1c(CO)cc(OC)c3c1OCO3)OCO2,inhibition,[1],-0.94%
COc1cc(OC)c(/C=C2/C(=O)Nc3ccccc32)c(OC)c1,inhibition,[1],-2.63%
O=C1C[C@@]2(C(=O)N1)C(=O)N(Cc1ccc(Br)cc1F)C(=O)c1cccn12,inhibition,[1],-2.35%
Cc1nc(NS(=O)(=O)c2ccc(N)cc2)oc1C,inhibition,[1],32.6%
C=CC(=O)N1CCC[C@@H](n2nc(-c3ccc(Oc4ccccc4)cc3)c3c(N)ncnc32)C1,inhibition,[1],51%
N=C(N)Nc1ccc(C(=O)Oc2ccc3cc(C(=N)N)ccc3c2)cc1,inhibition,[1],98.3%
C[C@]12CC[C@@H](O)C[C@@H]1CC[C@@H]1[C@@H]2CC[C@]2(C)C(c3ccccc3)=CC[C@@H]12,inhibition,[1],-2.46%
O=C(O)c1ccccc1NCCc1ccccc1,inhibition,[1],7.74%
Cc1cc(/C=c2/sc3nc4ccccc4n3c2=O)c(C)n1-c1ccccc1,inhibition,[1],-1.28%
CC(=O)NS(=O)(=O)c1ccc(NC(=O)c2ccccc2C(=O)O)cc1,inhibition,[1],-6.68%
COCCN1CCN(Cc2ccc(-c3n[nH]c4c3C(=O)c3c(NC(=O)NN5CCOCC5)cccc3-4)cc2)CC1,inhibition,[1],-4.17%
COc1cc(CNC(=O)CCCC/C=C/C(C)C)ccc1O,inhibition,[1],-2.58%
CC1CCC2C(C)(C)C3CC12CCC3(C)O (centres undefined),inhibition,[1],3.35%
CSCC[C@H](NC(=O)[C@H](CC(C)C)NC(=O)[C@@H](Cc1c[nH]c2ccccc12)NC(=O)[C@H](Cc1ccccc1)N(C)C(=O)[C@@H](Cc1c[nH]c2ccccc12)NC(=O)[C@@H](N)CCCNC(=N)N)C(N)=O (H-R[dW][NMeF][dW]LM-NH2),inhibition,[1],-6.35%
COc1cc(-c2ccc(/N=N/c3ccc4c(S(=O)(=O)O)cc(S(=O)(=O)O)c(N)c4c3O)c(OC)c2)ccc1/N=N/c1ccc2c(S(=O)(=O)O)cc(S(=O)(=O)O)c(N)c2c1O,inhibition,[1],50.8%
N=C(Nc1ccccc1)c1cccs1,inhibition,[1],14.8%
"GADOBUTROL, CHEMBL2218860",inhibition,[2],27.5%
CN[C@@H](CCCNC(=N)N)C(=O)O,inhibition,[1],-8.08%
